Experimental findings from PubChem BioAssay (NCATS) are described below.

Assay [1] concerns the target Cellular tumor antigen p53 (Homo sapiens) (UniProt P04637). Nature of the assay: Primary qHTS for small molecule compounds that upregulate eGFP-tagged delta133p53alpha (in N-terminal) cells. (AID 2060322). Also: nearly all actives have a fitted effect of over 75% in size. Also: potency is read from the fitted curve at half-maximal effect.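 As to activation: cells pre-induced with doxycycline then dosed without doxycycline; series mostly up to about 56 µM; 0% = DMSO vehicle and 100% = reference activator.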 The conditions noted are these: NCI-H358 eGFP-delta133p53alpha fluorescence, 24 h; activation: active compounds read high. A digest of the protocol: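 NCI-H358 cells pre-induced 24 h with 10 ng/ml doxycycline for eGFP-delta133p53alpha, plated dox-free and exposed 24 h at 37C to titrated compounds. Fixed, Hoechst-stained; gated GFP peak intensity by laser scanning cytometry, normalized to DMSO (0%) and 57.5 uM 5-azacytidine (100%).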
A general note: Quantitative high-throughput screening tests each substance at several concentrations.

The target of assay [2] is Aldehyde dehydrogenase, mitochondrial (Homo sapiens) (UniProt P05091). Kind of assay: qHTS for Inhibitors of the Aldehyde Dehydrogenase Family (ALDH2) Primary screen (AID 2061308).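 Also: plate controls were vehicle for no effect and reference inhibitor for full effect; nearly all actives have a fitted effect of over 55% in size.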
Assay [3] has as its target Retinaldehyde dehydrogenase 3 (Homo sapiens) (UniProt P47895). Nature of the assay: qHTS for Inhibitors of the Aldehyde Dehydrogenase Family (ALDH1A3) Validation screen (AID 2061312). Also: % is scaled to controls: 0 for no effect and ±100 for the full control effect; nearly all actives have a fitted effect of over 45% in size.
For assay [4] the target is unchanged. Nature of the assay: qHTS for Inhibitors of the Aldehyde Dehydrogenase Family (ALDH1A3) Primary screen (AID 2061315).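 Also: plate controls were DMSO vehicle for no effect and reference inhibitor for full effect.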

“And” between values parts separate entries of the source, which are not always exact repeats. Equal values may be shown once. Inconclusive results are not listed. Unmarked numbers belong to inactive results. The source made the active and inactive calls. Calls follow the shape of the dose curve; as a rule, active = well fitted curve in the direction sought with a large enough effect; inconclusive = small, poorly fitted or top-dose-only effect, or another doubt; inactive = no such curve, though single readings can be large; an effect the other way counts as inactive or inconclusive.

Chain of Cellular tumor antigen p53 (Homo sapiens) (P04637 whole entry, looked up): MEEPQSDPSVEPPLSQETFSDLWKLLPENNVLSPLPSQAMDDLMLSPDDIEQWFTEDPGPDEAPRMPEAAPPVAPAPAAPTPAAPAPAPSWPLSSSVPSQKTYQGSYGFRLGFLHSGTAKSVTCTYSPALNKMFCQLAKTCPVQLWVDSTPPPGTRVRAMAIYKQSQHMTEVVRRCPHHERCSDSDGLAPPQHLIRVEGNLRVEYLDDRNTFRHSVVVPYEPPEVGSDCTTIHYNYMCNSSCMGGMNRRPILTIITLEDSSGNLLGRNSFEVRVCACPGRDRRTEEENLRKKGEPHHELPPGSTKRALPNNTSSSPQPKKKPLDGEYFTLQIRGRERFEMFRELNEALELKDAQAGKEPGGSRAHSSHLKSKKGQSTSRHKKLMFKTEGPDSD

As to `O=C(Nc1nc2ccccc2n1CCc1ccccc1)c1ccccc1`, the activation in assay [1] is 6.68%. For the same compound, the Potency result in assay [2], in assay [3] and in assay [4] was “inactive” throughout.

Take `CC[N+]1(C/C2=C/CCCCCC2)CCC(NC(=O)C2c3cc(Cl)ccc3Oc3ccc(Cl)cc32)CC1` (stereo not given): the activation in assay [1] was 28.6%. The Potency entry in assay [2], in assay [3] and in assay [4] was “inactive” each time.

Regarding `CNC(=O)c1ccccc1Nc1nc(Nc2ccc(N3CCNCC3)cc2)ncc1Cl`, the Potency in assay [1] was 1350 nM (active). For the same compound, the Potency entry in assay [2], in assay [3] and in assay [4] was “inactive” each time.

With `Cc1ccc(-n2nc(C(C)(C)C)cc2NC(=O)Nc2cc(COc3cccnc3)[nH]n2)cc1`, in assay [1], the activation is 6.21%. Besides, the Potency result in assay [2], in assay [3] and in assay [4] was “inactive” each time.

On to `COc1ccc(CCN(C)CCCOc2nsc(-c3ccccc3)n2)cc1OC`, for which the activation in assay [1] is 13.4%. Also, the Potency entry in assay [2], in assay [3] and in assay [4] was “inactive” each time.

On to `COc1ccccc1N1CCN(CC(C(=O)NC(C)(C)C)c2ccccc2)CC1` (stereo not given), for which the activation in assay [1] was -12.4%. Further, the Potency result in assay [2], in assay [3] and in assay [4] was “inactive” throughout.

On to `O=C(OC(C(F)(F)F)C(F)(F)F)N1CCN(Cc2cccc(Oc3ccccc3)c2)CC1`, for which the activation in assay [1] is 1.43%. The Potency entry in assay [2], in assay [3] and in assay [4] was “inactive” throughout.

Consider `CCN[C@@H]1C[C@H](N)[C@@H](O[C@H]2OC(CN)=CC[C@H]2N)[C@H](O)[C@H]1O[C@H]1OC[C@](C)(O)[C@H](NC)[C@H]1O`, for which the activation in assay [1] was 10.5% and 9.67%. In addition, the Potency entry in assay [2], in assay [3] and in assay [4] was “inactive” each time.

For the compound `CC(C)(O)c1ccc2c(c1)ncn2-c1cccc(-c2ccccc2C#N)c1`, in assay [1], the activation is -12.4%. The Potency result in assay [2], in assay [3] and in assay [4] was “inactive” each time.

Regarding `OC(CC1c2ccccc2-c2cncn21)C1CCCCC1` (stereo not given), the activation in assay [1] is -7.16%. Besides, the Potency result in assay [2], in assay [3] and in assay [4] was “inactive” in each case.

`CCc1cnc(N2CCC(c3nc(COc4ccc(-n5cnnn5)cc4)cs3)CC2)nc1`: the activation in assay [1] was 2.86%. In addition, the Potency result in assay [2], in assay [3] and in assay [4] was “inactive” each time.

As for `CCOc1nc2c(N)ncnc2n1CC`, the activation in assay [1] was -10%. The Potency result in assay [2], in assay [3] and in assay [4] was “inactive” in each case.

With `CN(C)C(=O)NC1(c2ccccc2)CCN(CCC[C@]2(c3ccc(Cl)c(Cl)c3)CCCN(C(=O)c3ccccc3)C2)CC1`, the activation in assay [1] is 13.4%. Moreover, the Potency entry in assay [2], in assay [3] and in assay [4] was “inactive” throughout.

With `Cc1ccc(N2CCN(CCC3NC(=O)c4ccccc43)CC2)cc1C` (stereo not given), in assay [1], the activation is -7.16%. Besides, the Potency entry in assay [2], in assay [3] and in assay [4] was “inactive” throughout.

With `Cc1cc(C(=O)Nc2cccc(C(=O)Nc3cccc(C(F)(F)F)c3)c2)on1`, the activation in assay [1] is -7.16%. In addition, the Potency entry in assay [2], in assay [3] and in assay [4] was “inactive” in each case.

As to `O=[N+]([O-])c1cn2c(n1)OC[C@@H](OCc1ccc(-c3ccc(OC(F)(F)F)cc3)nc1)C2`, in assay [1], the activation is -3.34%. The Potency entry in assay [2], in assay [3] and in assay [4] was “inactive” each time.

Turning to `NS(=O)(=O)c1ccc(N2CCN(CC[C@@H]3OCCc4ccccc43)CC2)cc1`, the activation in assay [1] was 16.7%. Moreover, the Potency entry in assay [2], in assay [3] and in assay [4] was “inactive” each time.

`CCOC(=O)CCC(=O)O[C@H]1[C@H](O[C@@H]2[C@@H](C)[C@H](O[C@H]3C[C@@](C)(OC)[C@@H](O)[C@H](C)O3)[C@@H](C)C(=O)O[C@H](CC)[C@@](C)(O)[C@H](O)[C@@H](C)C(=O)[C@H](C)CC2(C)O)O[C@H](C)C[C@@H]1N(C)C` (stereo not given in full): the activation in assay [1] is 9.55%. Further, the Potency entry in assay [2], in assay [3] and in assay [4] was “inactive” in each case.

With `O=C(O)c1cc(-c2ccccc2)nc2ccccc12`, the activation in assay [1] is -7.34% and -10% and -1.43%. The Potency result in assay [2], in assay [3] and in assay [4] was “inactive” in each case.

Turning to `COc1cc(N)c(Cl)cc1C(=O)NC[C@@H]1CCN2CCC[C@@H]12`, the activation in assay [1] was -3.34%. In addition, the Potency result in assay [2], in assay [3] and in assay [4] was “inactive” throughout.

Consider `CNc1cc(OC)c(C(=O)N[C@@H]2CCN(Cc3ccccc3)[C@@H]2C)cc1Cl`, for which the activation in assay [1] was 12.4%. For the same compound, the Potency result in assay [2], in assay [3] and in assay [4] was “inactive” in each case.

For the compound `CCN(CC)Cc1ccc(C(=O)N(CCc2ccccc2OC)[C@@H]2CCNC2)cc1`, the activation in assay [1] is 3.34%. The Potency result in assay [2], in assay [3] and in assay [4] was “inactive” in each case.

For the compound `C[C@@H]1C(=O)O[C@H]2CC34[C@H]5C[C@@H](C(C)(C)C)C36[C@@H](OC(=O)[C@@H]6O)OC4(C(=O)O5)[C@]21O` (stereo not given in full), in assay [1], the activation is -10%. Moreover, the Potency entry in assay [2], in assay [3] and in assay [4] was “inactive” in each case.

Turning to `O=C(Nc1cc(-c2ccccc2)nn1-c1ccccc1F)c1ccc([N+](=O)[O-])cc1`, the activation in assay [1] is -5.73%. Further, the Potency result in assay [2], in assay [3] and in assay [4] was “inactive” in each case.

Regarding `O=C(Nc1ccccc1)Nc1ccc(-c2ccc(C(=O)C3CCCC3C(=O)O)cc2)cc1` (stereo not given), in assay [1], the activation is -6.21%. Further, the Potency result in assay [2], in assay [3] and in assay [4] was “inactive” throughout.
